The results in this text go back to PubChem BioAssay AID652104 (National Center for Advancing Translational Sciences (NCATS), 2013).

Among all 410,000 compounds or so, about 7,200 (1.8%) were called active. Not shown: some 7% with an inconclusive outcome. This is one part of a sample in which actives are shown more often than they occur. Unmarked numbers belong to inactive results. Calls come from the whole dose curve; as a rule, active = well fitted activation curve with a large enough effect; inconclusive = small, poorly fitted or top-dose-only effect, or another doubt; inactive = no such curve, though single readings can be large or run the other way.
Potency is the fitted concentration of half-maximal effect.

The nature of this assay: qHTS of TDP-43 Inhibitors. For growth rescue (activation): % of control where 0% means no effect. Note: nearly all actives have a fitted effect of over 50% in size. The conditions noted are these: TDP-43 expressing yeast growth rescue, BacTiter-Glo, 24 h; series mostly up to 46.1 µM; growth rescue (activation): at the top concentration. The text has this:
The goal of this project is to identify new chemical probes capable of reversing the toxicity associated with TDP-43 which is associated with frontotemporal lobar degeneration and amyotrophic lateral sclerosis. These compounds will provide a complementary approach to deciphering the tangled mechanisms of toxicity and protection that we have uncovered through genome-wide genetic screens and are beginning to uncover in a large-scale proteomics analysis with mass spectroscopy.
To this end, a miniaturized assay was developed to be screened against the Molecular Libraries Small Molecule Repository (MLSMR) to discover TDP-43 inhibitors. Please note that in the set-up this yeast-based assay compounds that inhibit as TDP-43, have a read-out as activators.
NIH Chemical Genomics Center [NCGC]
NIH Molecular Libraries Probe Centers Network [MLPCN]
Assay Submitter (PI): Susan Lindquist, Whitehead Institute/MIT
Dispense 2.5 microL yeast galactose medium per 1536-well plate, pin compound, dispense 2.5 microL TDP-43 expressing yeast in galactose medium at OD600=0.02 (pregrown in raffinose medium to mid-log phase) per well, incubate for 24 hr at 30 deg C, and cell growth will be measured using 5 microL of Bactiter/Glo reagent to entire plate and read using Luminescence Protocol in ViewLux.
Turning to `CC1CN(C(=O)c2cc(COc3c(F)cccc3F)on2)CCN1C` (stereo not given), the “growth rescue (activation)” value is -13.4%.
On the same count and under the same terms, the same measure for `CCCCCNC(=O)C(c1ccc(OC)cc1)n1c(=O)c(-c2ccccc2)nc2ccccc21` (stereo not given): 15.6%.
`COc1cc2[nH]c(=O)n(Cc3ccc(C(=O)NCc4ccc(C)cc4)cc3)c(=O)c2cc1OC`: the “growth rescue (activation)” value was 13.5%.
Still for that read-out and setting: the value for `Cc1ccc(Cl)cc1N1CCN(C(=O)C2CCC(CNS(=O)(=O)c3cccs3)CC2)CC1` (stereo not given) was 25%; that for `COc1ccc2c(C)c(CCC(=O)NCc3ccc(OC)c(OC)c3)c(=O)oc2c1` was 5.65%; that for `O=C(Nc1cccc(F)c1)[C@@H]1CCCN1` was 4.62%.
Consider `COc1ccc(Cn2c(=O)sc3ccccc32)cc1OC`, for which the Potency was 11.2 µM (active).
The same measure, in the same setting: the value for `CC(C)c1ccc(CC(=O)N2CCC2(C)C(=O)NS(=O)(=O)c2ccc(C(C)(C)C)cc2)cc1` (stereo not given) was 22.4 µM (active).
As to `Cn1nccc1C(=O)NC1CCCc2c1cnn2-c1ccc(F)cc1F` (stereo not given), the “growth rescue (activation)” value was 10.7%.
Same read-out and setting: the value for `CN(C)CCCNC(=S)N1CCN(c2nc(-c3ccccc3)cs2)CC1` was -17.3% [at 1.82 µM]; that for `Cc1ccccc1-n1c(SCC(=O)Nc2cccc3ccccc23)nc(O)cc1=O` was 1.32%.
Same read-out and setting: the same measure for `CCN1CCN(CCCNC(=O)c2ccc3c(c2)sc2nc(-c4ccc(OC)cc4)cn23)CC1`: -44.4%.
In the case of `COc1ccc(C(=O)N2CCC(c3nc4ccccc4o3)CC2)cc1`, the “growth rescue (activation)” value was -8.9%.
On the same count and under the same terms, the value for `CCN(CC)CCN(C)C(c1ccnc2ccccc12)c1nnnn1-c1ccc2c(c1)OCCO2` (stereo not given) was -2.36%; that for `COc1ccc(C)cc1Nc1nc2ccccc2c2nnc(C)n12` was 14.7%.
Regarding `O=c1[nH]c2cc(Br)ccc2n2cccc12`, the Potency is 10 µM (active).
As for `N#CCSc1nn(-c2ccc(F)cc2)c(=S)s1`, the Potency is 15.8 µM (active).
`Cn1c(=O)n(Cc2c(F)cccc2Cl)c(=O)c2c1nc1n2CCN1c1ccc(F)cc1`: the “growth rescue (activation)” value was 9.24%.
As to `Cc1ccc(NC(=O)COc2coc(CN3CCc4ccccc4C3)cc2=O)cc1Cl`, the “growth rescue (activation)” value is -7.54%.
Regarding `Cc1ccc2c(c1)c1ncnc(N3CCc4ccccc4C3)c1n2C`, the Potency is 22.4 µM (active).
In the case of `O=C(Nc1ccccc1N1CCCC1)c1ccc(F)c(S(=O)(=O)N2CCOCC2)c1`, the “growth rescue (activation)” value was 8.64%.
On the same count and under the same terms, the value for `Cc1cccc(Nc2cc(C)nc(-n3nc(C)cc3C)n2)c1` was 20.6%; that for `O=C(c1ccc(Cl)cc1)n1nc(-c2cccnc2)nc1NCc1ccc(F)cc1` was 14%.
Still for that read-out and setting: the same measure for `CCc1noc(C)c1C(=O)N1CCN(S(=O)(=O)c2cccc(C(F)(F)F)c2)CC1`: 15.9%; for `Cc1cc(Cl)ccc1NC(=O)Cc1ccc(NC(=O)N2CCCCc3ccccc32)cc1`: 0%.
For the compound `O=C(NCc1ccc2c(c1)CCN2C(=O)c1ccccc1)Nc1cc(F)ccc1F`, the “growth rescue (activation)” value is -15.6%.
For the compound `COc1ccc(NC(=O)C(c2ccccc2)N2Cc3ccccc3C2=O)cc1` (stereo not given), the growth rescue (activation) is 0% [at 9.22 µM].
Take `Cc1cc(-c2cccs2)nc(-n2cccc2)n1`: the Potency is 12.6 µM (active).
As for `COc1cc(OC)c(N(C)C(=O)c2cc3c(=O)oc4ccccc4c3s2)cc1Cl`, the “growth rescue (activation)” value is 14.8%.
Still for that read-out and setting: the same measure for `COc1ccc(Cl)cc1-c1cc(C(=O)Nc2cc(OC)c(OC)c(OC)c2)[nH]n1`: 0%; for `COc1cccc(CNCc2c(C(=O)O)n(Cc3ccc(C)cc3)c3cc(C)ccc23)c1OC`: -5.18%.
Still for that read-out and setting: the value for `COc1ccc(CNC(=O)c2ccc3c(O)c(S(=O)(=O)c4ccccc4)c(=O)[nH]c3c2)cc1` was 6.56%; that for `N/C(=N\OC(=O)CCn1cccc(C(F)(F)F)c1=O)c1ccc(OC(F)(F)F)cc1` was 2.9%.
Same read-out and setting: the same measure for `COc1cc(NC(=O)CSc2nc3nc(C)c(Cc4ccc(C)cc4)c(C)n3n2)cc(OC)c1OC`: 28.1%; for `O=C(NCCc1ccccc1)C(=O)NCC(c1ccco1)S(=O)(=O)c1ccccc1` (stereo not given): 11.7%; for `CCOC(=O)c1c(NC(=O)Cc2coc3ccc(CC)cc23)sc2c1CCC2`: 9.45%.
As to `Cc1cc(C)c2oc(C(=O)Nc3ccc(S(=O)(=O)N4CCCCCC4)cc3)cc(=O)c2c1`, the “growth rescue (activation)” value was 14.9%.
Same read-out and setting: the same measure for `Cc1ccc(CCNC(=O)c2ccc(CS(=O)(=O)Cc3cccc(C)c3)o2)cc1`: 12.7%; for `CCN(C(=O)Cn1c(=O)nc(-c2ccccc2)c2cc(Cl)ccc21)c1cccc(C)c1`: 18.1%.
For the compound `Cc1nn(CC(=O)N2CCN(c3cccc(C(F)(F)F)c3)CC2)c(=O)c2cc3sccc3n12`, the “growth rescue (activation)” value is 7.26%.
For the compound `O=C(Nc1ccccc1N1CCCCC1)c1cccc(F)c1`, the Potency is 12.6 µM (active).
As to `COC(=O)C1NN=C(C(=O)c2ccc(Br)cc2)C1c1cccc(Br)c1` (stereo not given), the Potency is 25.1 µM (active).
`O=S(=O)(NCC1OCCc2ccccc21)c1ccccc1` (stereo not given): the Potency is 10 µM (active).
On to `O=C(COc1ccccc1Cl)Nc1ccc2nc(SCC(=O)N3CCCC3)sc2c1`, for which the “growth rescue (activation)” value is 5.47%.
On the same count and under the same terms, the same measure for `CC(C)(C)OC(=O)N1CCN(C(=O)c2[nH]c(C(F)(F)F)nc2-c2ccccc2)CC1`: -9.17%.
Same read-out and setting: the value for `O=C(c1ccco1)N1CCN=C1SCc1cccc(Cl)c1` was 4.84%.
Turning to `NNC(=O)CSc1nnc(-c2ccccc2)n1-c1ccccc1`, the “growth rescue (activation)” value is -9.48%.
The same measure, in the same setting: the value for `CC1=C(C(=O)N2CCN(c3cccc(C(F)(F)F)c3)CC2)C2(CCCCC2)OC1=O` was 7.17%.
The same measure, in the same setting: the same measure for `CCOC(=O)C1CCCN(C(=O)C2CCN(c3nnc(-n4cccc4)s3)CC2)C1` (stereo not given): 12%; for `Cc1ccc(-c2nc(CS(=O)(=O)CC(=O)NCc3ccccc3Cl)c(C)o2)cc1`: 14.5%.
